Structures can show the parent of a compound that is named as a salt.
How the values were obtained:
Conditions in all cases: 10 µM; exposure time 6 h
[1] = system: Danio rerio larvae (5 dpf); assay: difference in excitability vs DMSO (percentage points); higher = more excitable than DMSO
Outline: (§1)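 Wild-type zebrafish larvae at 5 dpf were kept in 96-well plates and exposed for 6 h to 100 µL egg water holding library compound at a final concentration of 10 µM. From 3 h into exposure, the plates were held at 28.5 ℃ and photographed every 6 s through a 3-h programme of moving lines and 100 ms, 400Hz tones. Each behaviour was scored by Z-LaP Tracker, a DeepLabCut model, and averaged over 48 larvae per compound. Every value gives the compound mean minus the vehicle control mean, in percentage points.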

[2] = system: Danio rerio larvae (5 dpf); assay: difference in startle response vs DMSO (percentage points); higher = stronger startle than DMSO
Outline: as §1

[3] = system: Danio rerio larvae (5 dpf); assay: difference in activity during first hour vs DMSO (percentage points); higher = more activity than DMSO
Outline: as §1

[4] = system: Danio rerio larvae (5 dpf); assay: difference in habituation to acoustic stimuli vs DMSO (percentage points); higher = more habituation than DMSO
Outline: as §1

[5] = system: Danio rerio larvae (5 dpf); assay: difference in combined optomotor response to red, green and blue moving lines vs DMSO (percentage points); higher = stronger optomotor response than DMSO
Outline: as §1

**Q.** For CCCCCCCCCCC[C@@H](C[C@@H]1OC(=O)[C@H]1CCCCCC)OC(=O)[C@H](CC(C)C)NC=O [Orlistat], which difference in excitability [1] is on record?
**A.** The difference in excitability was 0.283.

**Q.** And the “difference in startle response” value [2]?
**A.** The value was 0.288.

**Q.** What about the “difference in activity during first hour” value [3] of the same compound?
**A.** Its value is 10.8.

**Q.** What about the “difference in habituation to acoustic stimuli” value (“difference in habituation” for short) [4] of the same compound?
**A.** The value was 3.74.

**Q.** And the difference [5]?
**A.** The difference was 2.67.

**Q.** With COc1cc2nc(N3CCN(C(=O)c4ccco4)CC3)nc(N)c2cc1OC [Prazosin (hydrochloride)] as the compound, how does the difference in excitability [1] read?
**A.** The difference in excitability was 20.4.

**Q.** What about the “difference in startle response” value [2] of the same compound?
**A.** Its value is 2.07.

**Q.** What about the “difference in activity during first hour” value [3] of the same compound?
**A.** Its value is 11.2.

**Q.** And the “difference in habituation” value [4]?
**A.** Its value is -7.66.

**Q.** What about the difference [5] of the same compound?
**A.** The difference was 6.47.

**Q.** With Nc1nc2c(ncn2COCCO)c(=O)[nH]1 [Acyclovir] as the compound, how does the difference in excitability [1] read?
**A.** Its difference in excitability is 2.27.

**Q.** And the “difference in startle response” value [2]?
**A.** Its value is 2.62.

**Q.** And the “difference in activity during first hour” value [3]?
**A.** The value was -4.23.

**Q.** And the “difference in habituation” value [4]?
**A.** Its value is 8.37.

**Q.** What about the difference [5] of the same compound?
**A.** Its difference is -2.63.

**Q.** What does the source list for CCCCN1C[C@H](O)[C@@H](O)[C@H](O)[C@H]1CO [N-Butyldeoxynojirimycin (hydrochloride)]?
**A.** difference in excitability [1]: -7.96; difference in startle response [2]: 4.45; difference in activity during first hour [3]: 16.1; difference in habituation to acoustic stimuli [4]: 5.5; difference [5]: 4.55

**Q.** How did the difference in excitability [1] turn out when CO[C@H]1C[C@@H]2CC[C@@H](C)[C@@](O)(O2)C(=O)C(=O)N2CCCC[C@H]2C(=O)O[C@H]([C@H](C)C[C@@H]2CC[C@@H](OCCO)[C@H](OC)C2)CC(=O)[C@H](C)/C=C(\C)[C@@H](O)[C@@H](OC)C(=O)[C@H](C)C[C@H](C)/C=C/C=C/C=C/1C [Everolimus] was run?
**A.** The difference in excitability was 1.38.

**Q.** And the “difference in startle response” value [2]?
**A.** The value was 1.06.

**Q.** What about the “difference in activity during first hour” value [3] of the same compound?
**A.** Its value is 1.4.

**Q.** And the “difference in habituation” value [4]?
**A.** Its value is -3.73.

**Q.** And the difference [5]?
**A.** Its difference is 5.32.

**Q.** What does the source list for CC1(C)O[C@@H]2C[C@H]3[C@@H]4C[C@H](F)C5=CC(=O)CC[C@]5(C)[C@H]4[C@@H](O)C[C@]3(C)[C@]2(C(=O)CO)O1 [Flurandrenolide]?
**A.** difference in excitability [1]: 7.97; difference in startle response [2]: 0.156; difference in activity during first hour [3]: 1.93; difference in habituation to acoustic stimuli [4]: 0.924; difference [5]: 5.73

**Q.** Which difference in excitability [1] does the source give for S=c1nc[nH]c2nc[nH]c12 [6-Mercaptopurine (hydrate)] here?
**A.** Its difference in excitability is 6.66.

**Q.** And the “difference in startle response” value [2]?
**A.** Its value is 2.46.

**Q.** And the “difference in activity during first hour” value [3]?
**A.** The value was -5.06.

**Q.** What about the “difference in habituation” value [4] of the same compound?
**A.** Its value is -0.245.

**Q.** What about the difference [5] of the same compound?
**A.** The difference was 1.98.

**Q.** Which difference in excitability [1] does the source give for CCCc1nc(C)c2c(=O)nc(-c3cc(S(=O)(=O)N4CCN(CC)CC4)ccc3OCC)[nH]n12 [Vardenafil (hydrochloride hydrate)] here?
**A.** Its difference in excitability is 4.29.

**Q.** What about the “difference in startle response” value [2] of the same compound?
**A.** Its value is 1.36.

**Q.** And the “difference in activity during first hour” value [3]?
**A.** The value was 0.203.

**Q.** And the “difference in habituation” value [4]?
**A.** Its value is 5.85.

**Q.** What about the difference [5] of the same compound?
**A.** Its difference is 12.9.

**Q.** What does the source list for COC(=O)CCc1ccc(OCC(O)CNC(C)C)cc1 (stereo not given) [Esmolol (hydrochloride)]?
**A.** difference in excitability [1]: -2.69; difference in startle response [2]: 4.98; difference in activity during first hour [3]: 5.19; difference in habituation to acoustic stimuli [4]: -2.83; difference [5]: 10.6

**Q.** Which results are given for Cn1c(=O)c2c(ncn2C)n(C)c1=O [Caffeine]?
**A.** difference in excitability [1]: 5.33; difference in startle response [2]: 2.45; difference in activity during first hour [3]: 2.64; difference in habituation to acoustic stimuli [4]: 7.15; difference [5]: 4.07

**Q.** What does the source list for CC[C@H](C)C[C@H](C)CCCCCCCCC(=O)N[C@H]1C[C@@H](O)[C@@H](NCCN)NC(=O)[C@@H]2[C@@H](O)CCN2C(=O)[C@H]([C@H](O)CCN)NC(=O)[C@H]([C@H](O)[C@@H](O)c2ccc(O)cc2)NC(=O)[C@@H]2C[C@@H](O)CN2C(=O)[C@H]([C@@H](C)O)NC1=O [Caspofungin (acetate)]?
**A.** difference in excitability [1]: 12.4; difference in startle response [2]: -1.41; difference in activity during first hour [3]: -14; difference in habituation to acoustic stimuli [4]: -0.0911; difference [5]: -8.06

**Q.** How did the difference in excitability [1] turn out when O=C(O)CCNC(=O)c1ccc(/N=N/c2ccc(O)c(C(=O)O)c2)cc1 [Balsalazide] was run?
**A.** Its difference in excitability is 4.51.

**Q.** And the “difference in startle response” value [2]?
**A.** Its value is 9.09.

**Q.** And the “difference in activity during first hour” value [3]?
**A.** The value was 15.

**Q.** What about the “difference in habituation” value [4] of the same compound?
**A.** Its value is 1.8.

**Q.** What about the difference [5] of the same compound?
**A.** Its difference is 4.25.

**Q.** What does the source list for CO[C@H]1/C=C/O[C@@]2(C)Oc3c(C)c(O)c4c(O)c(c5c(nc6cc(C)ccn65)c4c3C2=O)NC(=O)/C(C)=C\C=C\[C@H](C)[C@H](O)[C@@H](C)[C@@H](O)[C@@H](C)[C@H](OC(C)=O)[C@@H]1C [Rifaximin]?
**A.** difference in excitability [1]: -5.63; difference in startle response [2]: -5.31; difference in activity during first hour [3]: 13.2; difference in habituation to acoustic stimuli [4]: 0.472; difference [5]: 0.85

**Q.** How did the difference in excitability [1] turn out when C1N2CN3CN1CN(C2)C3 [Methenamine Hippurate] was run?
**A.** Its difference in excitability is 0.76.

**Q.** And the “difference in startle response” value [2]?
**A.** The value was 5.89.

**Q.** What about the “difference in activity during first hour” value [3] of the same compound?
**A.** The value was -3.94.

**Q.** What about the “difference in habituation” value [4] of the same compound?
**A.** Its value is 9.62.

**Q.** And the difference [5]?
**A.** The difference was 2.94.

**Q.** CN(Cc1ccc(C(C)(C)C)cc1)Cc1cccc2ccccc12 [Butenafine (hydrochloride)] was tested. Which difference in excitability [1] did it give?
**A.** The difference in excitability was 2.06.

**Q.** What about the “difference in startle response” value [2] of the same compound?
**A.** Its value is 2.01.

**Q.** And the “difference in activity during first hour” value [3]?
**A.** The value was -10.7.

**Q.** What about the “difference in habituation” value [4] of the same compound?
**A.** Its value is 0.859.

**Q.** What about the difference [5] of the same compound?
**A.** The difference was -2.95.

**Q.** What does the source list for CC(C)[C@H](N)C(=O)OCCOCn1cnc2c(=O)[nH]c(N)nc21 [L-Valacyclovir (hydrochloride)]?
**A.** difference in excitability [1]: 6.67; difference in startle response [2]: 6.55; difference in activity during first hour [3]: 5.61; difference in habituation to acoustic stimuli [4]: -8.71; difference [5]: -5.74

**Q.** CN(C)C/C=C/C(=O)Nc1cc2c(Nc3ccc(F)c(Cl)c3)ncnc2cc1O[C@H]1CCOC1 [Afatinib (maleate)] was tested. Which difference in excitability [1] did it give?
**A.** Its difference in excitability is 20.1.

**Q.** What about the “difference in startle response” value [2] of the same compound?
**A.** Its value is -1.05.

**Q.** And the “difference in activity during first hour” value [3]?
**A.** Its value is -11.3.

**Q.** And the “difference in habituation” value [4]?
**A.** The value was 5.63.

**Q.** And the difference [5]?
**A.** The difference was 8.09.

**Q.** Which results are given for O=C(O)CCCCCCCC(=O)O [Azelaic Acid]?
**A.** difference in excitability [1]: 1.68; difference in startle response [2]: 4.07; difference in activity during first hour [3]: -2.89; difference in habituation to acoustic stimuli [4]: 4.6; difference [5]: 6.08

**Q.** For c1cnc2cc3c(cc2n1)[C@@H]1CNC[C@H]3C1 [Varenicline (tartrate)], which difference in excitability [1] is on record?
**A.** The difference in excitability was 0.228.

**Q.** And the “difference in startle response” value [2]?
**A.** Its value is 1.55.

**Q.** And the “difference in activity during first hour” value [3]?
**A.** The value was 3.08.

**Q.** And the “difference in habituation” value [4]?
**A.** Its value is 5.66.

**Q.** What about the difference [5] of the same compound?
**A.** Its difference is -2.67.

**Q.** Which results are given for CC(S)C(=O)NCC(=O)O (stereo not given) [Tiopronin]?
**A.** difference in excitability [1]: 1.71; difference in startle response [2]: -1.91; difference in activity during first hour [3]: 3.62; difference in habituation to acoustic stimuli [4]: -3.05; difference [5]: 3.9

**Q.** What does the source list for CC(=O)OCC(=O)[C@@]1(O)CC[C@H]2[C@@H]3CCC4=CC(=O)CC[C@]4(C)[C@@]3(F)[C@@H](O)C[C@@]21C [Fludrocortisone Acetate]?
**A.** difference in excitability [1]: -4.21; difference in startle response [2]: 4.97; difference in activity during first hour [3]: -1.84; difference in habituation to acoustic stimuli [4]: 0.633; difference [5]: 1.96

**Q.** COC(=O)N(C)c1c(N)nc(-c2nn(Cc3ccccc3F)c3ncccc23)nc1N [Riociguat] was tested. Which difference in excitability [1] did it give?
**A.** The difference in excitability was 1.63.

**Q.** What about the “difference in startle response” value [2] of the same compound?
**A.** Its value is 0.148.

**Q.** What about the “difference in activity during first hour” value [3] of the same compound?
**A.** Its value is 7.75.

**Q.** What about the “difference in habituation” value [4] of the same compound?
**A.** The value was 4.38.

**Q.** What about the difference [5] of the same compound?
**A.** The difference was -2.92.
